# Data: PubChem BioAssay AID488841 (Sanford-Burnham Center for Chemical Genomics, 2010)
# Among all 1,400 compounds or so, about 380 (27%) were called active. The list shows a part of the results. Unmarked numbers belong to inactive results.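 How the source made its calls: active means mean inhibition above 50% across duplicate retests at 10 µM; inactive means the rest.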
# Experiment: inhibition of NALP1/ASC/caspase-1 reporter signal in yeast, confirmation, NALP1 inhibitor project, S. cerevisiae, luminescence, single concentration (AID 488841);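 further: plate controls were DMSO in galactose medium for no effect and cells in plain SD medium for full effect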
# Conditions: S. cerevisiae NALP1/ASC/Caspase-1 reporter, beta-gal luminescence; at 10 µM; stronger effect = higher value
row,Compound,inhibition
1,O=C(Nc1ccc(Cl)c(Cl)c1)Oc1ccc(NC(=O)c2ccco2)cc1,52.8% (active)
2,CC(NC(=O)Nn1cnnc1)(C(F)(F)F)C(F)(F)F,9.3%
3,CCCNC(=O)c1cc2c3ccccc3n(C)c2s1,69.2% (active)
4,CCn1c(C(=O)N2CCc3ccccc3C2)cc2oc3ccccc3c21,32.4%
5,CCCC(CCC)c1nc2ccncc2[nH]1,27.4%
6,CCOC(=O)c1c(C)n(C)c2cc(-c3ccc(C)cc3)c(O)cc12,24.9%
7,O=[N+]([O-])c1ccc2cn(-c3ccccc3)nc2c1,40.4%
8,CCN1CCN(C(=O)N[C@@H](C(=O)N[C@@H]2C(=O)N3[C@@H]2SC(C)(C)[C@@H]3C(=O)O)c2ccccc2)C(=O)C1=O,45.5%
9,O=C(Nc1ccc(F)cc1)c1cccnc1N1CCCCC1,34.8%
10,N#Cc1ccc(Oc2nc(Nc3ccc(F)cc3)nc(N3CCCC3)n2)cc1,29.6%
11,Cc1cc(C(=O)COC(=O)c2ccc[nH]c2=O)c(C)n1-c1ccc(F)cc1,39%
12,COC(=O)c1ccc(/C=C(\C#N)C(=O)NC(C)c2ccccc2)cc1 (stereo not drawn),23.2%
13,COc1ccc(-c2csc3ncnc(Oc4cccc5ccc(C)nc45)c23)cc1,67.6% (active)
14,O=C(c1ccc(COc2ccccc2Br)cc1)N1CCCCC1,36.5%
15,CCOc1ccccc1N/C=C(\C#N)c1nc2ccccc2n1C,12.5%
16,Cn1ncc(S(=O)(=O)Cc2ccccc2)c(Cl)c1=O,21.1%
17,COC(=O)N/N=C/c1ccc(-c2cccc(Cl)c2)o1,68.8% (active)
18,C=CCc1cccc(/C=N/c2nc3ccccc3n2CC)c1O,15.8%
19,CSc1ccc(S(=O)(=O)NCc2ccc(C)cc2)cc1,38.7%
20,O=C(Cc1ccc(-n2c(=O)[nH]c3ccccc3c2=O)cc1)N1CCN(c2ccccc2)CC1,18.6%
21,CCCCOC(=O)Oc1ccc2c(=O)c(Oc3cc(C)cc(C)c3)coc2c1,45.8%
22,CCOc1ccc(NC(=O)c2cc3c(C)nc4ccccc4c3o2)cc1,17.3%
23,Cc1ccccc1OCCCSc1nc2ccccc2[nH]1,63% (active)
24,COc1cccc(NC2=C(Cl)C(=O)OC2OC(=O)c2ccco2)c1 (stereo not drawn),29.2%

row,Compound,inhibition
1,COc1ccc(N2C(=O)C(Cl)=C(Nc3c(C)n(C)n(-c4ccccc4)c3=O)C2=O)cc1,36.8%
2,CC[n+]1c(/C=C/N(C)c2ccccc2)n(-c2ccccc2)c2ccc(-c3nc4ccccc4s3)cc21,55.8% (active)
3,COCCCN(CCCN)Cc1ccco1,73.2% (active)
4,COc1ccc2cc(/C=N/O)c(Cl)nc2c1,46.1%
5,COc1ccccc1N1CCN(CCCCOc2cccc3ccccc23)CC1,62.8% (active)
6,Cc1ccc(S(=O)(=O)NCc2ccc(C(=O)NCCCN3CCC(Cc4ccccc4)CC3)cc2)cc1,22%
7,O=C(CSCc1cccc(Cl)c1)Nc1ccccc1-c1ccccc1,35%
8,CC(CCc1ccccc1)NC(=O)c1cc2sccc2n1C (stereo not drawn),46.2%
9,CCOC(=O)C1=NN(C(=O)c2ccc(C)cc2)C(O)(c2ccc(Cl)cc2)C1 (stereo not drawn),45.7%
10,CCOc1ccccc1N1CCN(C(=O)CCCc2nc3ccccc3s2)CC1,52.9% (active)
11,OCCNc1c2ccccc2nc2c(F)c(F)c(F)c(F)c12,34.6%
12,COc1ccc(CCNC(=O)CN2CCC(C)CC2)cc1OC,22.5%
13,N#CC(C#N)=C1C=CC=CN1/C(=C\c1ccccc1Cl)C(=O)c1ccccc1,5.75%
14,CC1CCCN(CCOCCOc2ccc(Br)cc2Cl)C1 (stereo not drawn),42%
15,CC(NC(=O)/C(C#N)=C/c1ccc(Cl)c([N+](=O)[O-])c1)c1ccccc1 (stereo not drawn),51.1% (active)
16,COc1ccc(CCNC(=O)C2CCN(S(=O)(=O)c3ccc(Cl)cc3)CC2)cc1OC,5.6%
17,CC(C)C(NS(=O)(=O)c1ccc2c(c1)oc(=O)n2C)C(=O)N1CCN(C2CCCCC2)CC1 (stereo not drawn),25.9%
18,O=[N+]([O-])c1cccc(CNc2ccc3c(c2)CCC3)c1,52.9% (active)
19,Cc1sc(N)nc1-c1ccc(Oc2ccccc2)cc1,61.1% (active)
20,CNC(=S)N/N=C/c1cc(Br)cc(Br)c1O,75.7% (active)
21,O=c1c(F)cn(C2CCCO2)c(=O)n1Cc1c(F)cccc1Cl (stereo not drawn),26.9%
22,Cc1ccsc1/C=N/n1c(-c2ccccn2)n[nH]c1=S,37.9%
23,O=[N+]([O-])c1ccc2nc(-c3ccccn3)[nH]c2c1,47.6%
24,Cc1cc(N2C(=O)C=CC2=O)c([N+](=O)[O-])cc1C,41.7%
